Measurements published in PubChem BioAssay (Tox21).
Where “and” joins values, the source holds several entries; their conditions need not be identical. Equal entries are not always repeated. Results filed as inconclusive are left out. Some compounds were tested as several samples or in several runs, with calls that do not always agree. Calls of active or inactive are those of the source. Unless noted, the call rests on the fitted dose curve; in most records, active means well fitted curve in the direction sought with a large enough effect in the repeat runs; inconclusive means weak or mixed curves; inactive means no such curve, though single readings can be large; an effect the other way counts as inactive or inconclusive.

Key:
[1] = qHTS assay to identify small molecule agonists of the estrogen receptor beta (ER-beta) signaling pathway - cell viability counter screen (AID 1259380); further: nearly all actives have a fitted effect of over 30% in size; further: potency means the concentration at half of the fitted maximal effect
Procedure, shortened: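 CellTiter-Glo read, 30 min RT, same wells as bla assay; cells ER-beta-UAS-bla HEK293T; 16 hr compound, 37C; medium 2% charcoal-stripped FBS.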

[2] = qHTS assay to identify small molecule antagonists of the estrogen receptor beta (ER-beta) signaling pathway - cell viability counter screen (AID 1259382); further: nearly all actives have a fitted effect of over 55% in size; further: potency means the concentration at half of the fitted maximal effect;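 on activity change, negative = cytotoxicity: HEK293T cells carrying ER-beta-UAS-bla reporter stimulated with estradiol; series mostly up to about 92 µM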
Procedure, shortened: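 In this multiplexed counter screen, cells were seeded at 2,000 per well in medium with 2% charcoal-stripped FBS and incubated 6 hr before compound and 1nM final E2 were added. Sixteen hours later, ATP-based luminescence reported viability.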

[3] = molecular target: Estrogen receptor (Homo sapiens) (UniProt P03372); assay: qHTS assay to identify small molecule agonists of the estrogen receptor alpha (ER-alpha) signaling pathway in the presence of an antagonist (AID 1259383; calls by dose curve; further: top concentration of the series differs between compounds; nearly all actives have a fitted effect of over 15% in size)
Sequence of Estrogen receptor (Homo sapiens) (P03372 whole entry, looked up): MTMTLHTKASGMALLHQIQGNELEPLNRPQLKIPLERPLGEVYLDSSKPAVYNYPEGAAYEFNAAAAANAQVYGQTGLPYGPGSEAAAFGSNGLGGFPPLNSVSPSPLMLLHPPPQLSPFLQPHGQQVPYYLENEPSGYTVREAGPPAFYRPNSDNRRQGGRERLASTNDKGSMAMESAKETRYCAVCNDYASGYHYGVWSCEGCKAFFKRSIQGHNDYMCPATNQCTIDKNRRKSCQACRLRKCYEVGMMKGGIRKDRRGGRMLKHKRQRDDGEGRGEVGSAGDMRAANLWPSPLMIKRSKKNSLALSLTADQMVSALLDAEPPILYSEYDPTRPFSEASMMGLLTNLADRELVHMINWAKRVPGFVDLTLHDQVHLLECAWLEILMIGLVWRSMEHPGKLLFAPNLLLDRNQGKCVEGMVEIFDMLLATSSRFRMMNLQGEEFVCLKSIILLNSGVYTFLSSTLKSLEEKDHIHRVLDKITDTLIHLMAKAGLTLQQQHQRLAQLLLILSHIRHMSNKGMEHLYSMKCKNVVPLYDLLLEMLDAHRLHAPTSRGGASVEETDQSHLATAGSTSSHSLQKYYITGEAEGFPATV
Procedure, shortened: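 Stably transfected VM7Luc4E2 reporter cells, kept 5 days in charcoal-stripped serum, received ICI-182,780 at 10.0nM final before compound addition. Following 22hr incubation at 37C and 5% CO2, luciferase signal was read by luminescence.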

[4] = qHTS assay to identify small molecule agonists or antagonists of the thyroid stimulating hormone receptor (TSHR) signaling pathway - wild type cell line counter screen (AID 1259384; calls by dose curve)
Procedure, shortened: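 Wild-type HEK293 cells were plated 18 h at 37 C/5% CO2, pin-dosed with compound plus Ro20-1724 medium, held 30 min at room temperature, then given cAMP-d2 and anti-cAMP-cryptate; fluorescence was read after 1 h. Fifteen concentrations, triplicate.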

[5] = qHTS assay to identify small molecule agonists of the estrogen receptor alpha (ER-alpha) signaling pathway in the presence of an antagonist - cell viability counter screen (AID 1259386);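 further: series mostly up to about 92 µM; cells exposed to compounds for 22 h at 37 °C before the viability read; nearly all actives have a fitted effect of over 30% in size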
Procedure, shortened: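 Viability counter screen using VM7Luc4E2 (full-length ER-alpha, four ERE-luciferase). The cells were treated with compounds alongside ICI-182,780 10.0nM for 22hr, and live-cell protease fluorescence was quantified with CellTiter-Fluor.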

[6] = molecular target: Progesterone receptor (Homo sapiens) (UniProt P06401); assay: qHTS assay to identify small molecule agonists of the progesterone receptor (PR) signaling pathway (AID 1346784; calls by dose curve; further: nearly all actives have a fitted effect of over 30% in size; further: potency means the concentration at half of the fitted maximal effect)
Sequence of Progesterone receptor (Homo sapiens) (P06401 whole entry, looked up): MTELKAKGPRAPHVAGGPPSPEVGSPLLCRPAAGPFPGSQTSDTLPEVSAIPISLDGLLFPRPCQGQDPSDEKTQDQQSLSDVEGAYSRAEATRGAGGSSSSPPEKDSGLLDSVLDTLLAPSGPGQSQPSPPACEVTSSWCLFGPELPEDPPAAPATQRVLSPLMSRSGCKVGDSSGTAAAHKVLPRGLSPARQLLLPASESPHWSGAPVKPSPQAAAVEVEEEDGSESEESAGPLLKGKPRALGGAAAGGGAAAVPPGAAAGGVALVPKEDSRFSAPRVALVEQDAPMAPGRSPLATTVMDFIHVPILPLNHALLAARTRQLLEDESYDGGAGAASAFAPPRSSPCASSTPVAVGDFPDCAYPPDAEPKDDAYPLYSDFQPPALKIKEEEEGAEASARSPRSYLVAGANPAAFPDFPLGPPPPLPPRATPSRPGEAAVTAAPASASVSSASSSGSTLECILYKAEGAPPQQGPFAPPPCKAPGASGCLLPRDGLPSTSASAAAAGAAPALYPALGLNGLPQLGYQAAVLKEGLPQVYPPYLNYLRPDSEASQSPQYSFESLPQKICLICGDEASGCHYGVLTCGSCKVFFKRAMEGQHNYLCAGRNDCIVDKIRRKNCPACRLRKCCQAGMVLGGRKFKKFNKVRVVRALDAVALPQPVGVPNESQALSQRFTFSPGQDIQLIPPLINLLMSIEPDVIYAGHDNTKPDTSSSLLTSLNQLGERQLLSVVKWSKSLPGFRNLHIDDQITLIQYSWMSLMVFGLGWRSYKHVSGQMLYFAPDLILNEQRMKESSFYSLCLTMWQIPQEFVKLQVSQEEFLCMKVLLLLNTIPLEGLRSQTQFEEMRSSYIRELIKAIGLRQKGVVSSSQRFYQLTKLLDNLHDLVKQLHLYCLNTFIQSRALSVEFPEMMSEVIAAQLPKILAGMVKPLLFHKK
Procedure, shortened: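 PR-UAS-bla HEK 293T cells carrying a UAS-driven beta-lactamase reporter were seeded in medium with 2% charcoal-stripped FBS, preincubated 6 hr at 37C, then exposed to compounds in DMSO for 16 hr; agonism was read by LiveBLAzer B/G FRET fluorescence.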

[7] = molecular target: Progesterone receptor (Homo sapiens) (UniProt P06401); assay: qHTS assay to identify small molecule antagonists of the progesterone receptor (PR) signaling pathway (AID 1346795; active means well fitted inhibition curve with a large enough effect in the signal ratio in the repeat runs, not every such curve was filed as active; the % refers to the signal ratio; further: potency means the concentration at half of the fitted maximal effect)
Procedure, shortened: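 PR-UAS-bla HEK293T cells carrying a UAS-driven beta-lactamase reporter were plated in medium with 2% charcoal-stripped FBS and rested 6 hr at 37C. Compounds were added with 1 nM R5020 (final) for 16 hr, then FRET substrate loaded 2 hr at room temperature.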

[8] = qHTS assay to identify small molecule antagonists of the progesterone receptor (PR) signaling pathway - cell viability counter screen (AID 1346798); further: nearly all actives have a fitted effect of over 50% in size; further: potency means the concentration at half of the fitted maximal effect; on activity change, negative = cytotoxicity: series mostly up to about 92 µM
Procedure, shortened: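 PR-UAS-bla HEK293T cells in medium with 2% charcoal-stripped FBS were treated with compounds plus R5020 for 16 hr at 37C. Cell viability was then read by CellTiter-Glo luminescence after 30 min at room temperature in the same wells.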

[9] = qHTS assay to identify small molecule antagonists of the TGF-beta/Smad signaling pathway - cell viability counter screen (AID 1346824); further: nearly all actives have a fitted effect of over 50% in size
Procedure, shortened: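 SBE-bla HEK 293T cells were plated overnight at 37 C, then given compounds in DMSO plus TGF-beta1 (added as 0.25 ng/mL solution) for 5 hr. After the bla read, CellTiter-Glo was added to the same wells and luminescence read after 30 min at room temperature.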

[10] = qHTS assay to identify small molecule agonists of the TGF-beta/Smad signaling pathway - cell viability counter screen (AID 1346829); further: top concentration of the series differs between compounds; nearly all actives have a fitted effect of over 45% in size
Procedure, shortened: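 HEK 293T SBE-bla line, 5 hr compound exposure at 37 C, multiplexed CellTiter-Glo viability read by luminescence.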

[11] = qHTS assay to identify small molecule agonists of the TGF-beta/Smad signaling pathway (AID 1346859; active means well fitted activation curve with a large enough effect in the signal ratio in the repeat runs, not every such curve was filed as active; the % refers to the signal ratio; further: series mostly up to about 77 µM)
Procedure, shortened: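 HEK 293T cells stably carrying a beta-lactamase reporter driven by the Smad binding element were seeded overnight, exposed to DMSO-dissolved compounds for 5 hr at 37 C, 5% CO2, then loaded with FRET substrate for 2 hr at room temperature.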

[12] = Human pregnane X receptor (PXR) small molecule agonists, qHTS cell viability counter screen (AID 1346977); further: nearly all actives have a fitted effect of over 50% in size; further: potency means the concentration at half of the fitted maximal effect
Procedure, shortened: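 PXR-Luc HepG2 cells in medium with 5% charcoal-stripped FBS were pre-incubated 5hr, then exposed to compounds for 24hr at 37C. Viability was read in the same wells by CellTiter-Fluor fluorescence, reagent added after 23hr with a 1hr incubation.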

[13] = Caspase-3/7 induction in HepG2 cells by small molecules, qHTS assay (AID 1346978); further: nearly all actives have a fitted effect of over 15% in size; further: potency means the concentration at half of the fitted maximal effect
Procedure, shortened: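 Wild-type HepG2 cells (2,000/well) were settled 5 h at 37 C, 5% CO2, then exposed to compounds in DMSO for 17 h. Caspase-3/7 activity was read by luminescence 30 min after adding Caspase-Glo 3/7 reagent at room temperature.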

[14] = Caspase-3/7 induction in CHO-K1 cells by small molecules, qHTS assay (AID 1346980); further: nearly all actives have a fitted effect of over 15% in size
Procedure, shortened: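 Wild-type cells were seeded at 1,500 per well and settled 5 hr at 37 C, 5% CO2, then exposed to DMSO-dissolved compounds for 17 hr. Caspase-Glo 3/7 reagent was added, and luminescence was read after 30min at room temperature.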

[15] = qHTS assay to identify small molecule agonists of the progesterone receptor (PR) signaling pathway - cell viability counter screen (AID 1346799; calls by dose curve; further: nearly all actives have a fitted effect of over 45% in size; further: potency means the concentration at half of the fitted maximal effect)
Procedure, shortened: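 PR-UAS-bla HEK293T cells, 3,000 per well in medium with 2% charcoal-stripped FBS, were preincubated 6 hr at 37C, then exposed to compounds for 16 hr; viability was read as CellTiter-Glo luminescence after 30 min at room temperature.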

[16] = molecular target: Thyrotropin-releasing hormone receptor (Homo sapiens) (UniProt P34981); assay: qHTS assay to identify small molecule antagonists of the thyrotropin-releasing hormone receptor (TRHR) signaling pathway (AID 1346877; active means well fitted inhibition curve with a large enough effect in the repeat runs, not every such curve was filed as active; further: potency means the concentration at half of the fitted maximal effect; on activity, negative = inhibition: series mostly up to about 51 µM)
Sequence of Thyrotropin-releasing hormone receptor (Homo sapiens) (P34981 whole entry, looked up): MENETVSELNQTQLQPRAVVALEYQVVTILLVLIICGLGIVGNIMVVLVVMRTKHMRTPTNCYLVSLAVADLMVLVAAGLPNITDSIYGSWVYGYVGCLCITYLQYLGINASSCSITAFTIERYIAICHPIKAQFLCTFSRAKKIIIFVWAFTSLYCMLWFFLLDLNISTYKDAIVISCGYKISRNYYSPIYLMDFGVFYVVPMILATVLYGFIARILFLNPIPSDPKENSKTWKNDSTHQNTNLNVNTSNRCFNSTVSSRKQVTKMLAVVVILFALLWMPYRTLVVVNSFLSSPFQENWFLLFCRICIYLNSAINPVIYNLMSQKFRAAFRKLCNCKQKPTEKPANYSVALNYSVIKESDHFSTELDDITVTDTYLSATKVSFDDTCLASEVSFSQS
Procedure, shortened: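 Following an 18 h incubation at 37 °C and a 2 h calcium dye load, TRHR-HEK293 cells were exposed to compound (5 min, room temperature) and challenged with TRH, 1 nM final.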

[17] = molecular target: Thyrotropin-releasing hormone receptor (Homo sapiens) (UniProt P34981); assay: qHTS assay to identify small molecule agonists of the thyrotropin-releasing hormone receptor (TRHR) signaling pathway (AID 1346891; calls by dose curve; further: series mostly up to about 58 µM)
Procedure, shortened: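 TRHR-expressing HEK293 cells were plated 18 h at 37 °C/5% CO2, loaded with calcium dye 2 h at 37 °C, then given compound in DMSO; fluorescence was read kinetically for 3 min at 1 s intervals.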

[18] = Caspase-3/7 induction in CHO-K1 cells by small molecules, qHTS cell viability counter screen (AID 1346979); further: nearly all actives have a fitted effect of over 35% in size; further: potency means the concentration at half of the fitted maximal effect
Procedure, shortened: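 Wild-type CHO-K1 cells were seeded at 1,500 per well, rested 5hr at 37 C, then exposed to compounds in DMSO. After 16hr, CellTiter-Fluor reagent was added and fluorescence read 1hr later as the viability measure.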

[19] = molecular target: Thyrotropin receptor (Homo sapiens) (UniProt P16473); assay: qHTS assay to identify small molecule antagonists of the thyroid stimulating hormone receptor (TSHR) signaling pathway (AID 1259385; calls by dose curve; further: nearly all actives have a fitted effect of over 20% in size)
Sequence of Thyrotropin receptor (Homo sapiens) (P16473 whole entry, looked up): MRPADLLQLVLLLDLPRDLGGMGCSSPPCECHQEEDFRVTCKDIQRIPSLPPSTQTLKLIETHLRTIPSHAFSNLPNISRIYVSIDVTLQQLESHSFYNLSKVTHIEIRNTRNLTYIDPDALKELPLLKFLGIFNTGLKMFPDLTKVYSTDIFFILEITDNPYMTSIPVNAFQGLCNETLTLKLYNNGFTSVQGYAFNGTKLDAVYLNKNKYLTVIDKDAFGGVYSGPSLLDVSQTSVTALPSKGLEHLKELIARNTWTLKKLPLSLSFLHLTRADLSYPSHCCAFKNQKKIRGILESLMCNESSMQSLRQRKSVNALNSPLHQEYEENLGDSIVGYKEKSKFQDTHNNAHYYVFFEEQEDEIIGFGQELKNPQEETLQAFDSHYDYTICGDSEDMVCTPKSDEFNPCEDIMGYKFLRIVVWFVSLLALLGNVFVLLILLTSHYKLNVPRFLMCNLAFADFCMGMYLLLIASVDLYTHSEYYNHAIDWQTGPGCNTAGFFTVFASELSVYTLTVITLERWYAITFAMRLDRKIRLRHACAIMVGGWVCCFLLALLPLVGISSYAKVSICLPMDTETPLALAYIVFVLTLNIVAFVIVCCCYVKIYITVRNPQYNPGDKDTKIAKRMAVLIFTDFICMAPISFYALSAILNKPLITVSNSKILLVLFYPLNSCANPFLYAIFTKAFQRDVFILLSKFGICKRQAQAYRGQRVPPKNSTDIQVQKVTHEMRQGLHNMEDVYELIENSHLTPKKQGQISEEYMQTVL
Procedure, shortened: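 TSHR-HEK293 cells were plated and held 18 h at 37C/5% CO2, then given compound plus Ro20-1724 and stimulated with TSH at 1.5 ng/mL final. After 30 min at room temperature, cAMP was detected with cAMP-d2/anti-cAMP-cryptate (1 h) by fluorescence.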
On the % scale 0 is the no-effect control and ±100 the full control effect.

O=P(OC(CCl)CCl)(OC(CCl)CCl)OC(CCl)CCl
39.8 µM (active) and inactive: Potency [12]
active: Potency [7] 6.82 µM and 7.7 µM
inactive: Potency [1] | Potency [2] | Potency [3] | outcome [4] | Potency [5] | Potency [6] | Potency [8] | Potency [9] | Potency [10] | outcome [11] | Potency [13] | outcome [14]

C/C=C1/CC2C=CC1C2 (stereo not given)
inactive: Potency [1] | Potency [2] | Potency [3] | Potency [5] | Potency [6] | Potency [7] | Potency [8] | Potency [15] | Potency [9] | Potency [10] | outcome [11] | Potency [16] | outcome [17] | Potency [12] | Potency [13] | Potency [18] | outcome [14]

CCCCN(CCCC)CCCC
inactive: Potency [1] | Potency [2] | Potency [3] | Potency [5] | Potency [6] | Potency [7] | Potency [8] | Potency [15] | Potency [9] | Potency [10] | outcome [11] | Potency [16] | outcome [17] | Potency [12] | Potency [13] | outcome [14]

OCc1cccnc1
inactive: Potency [1] | Potency [2] | Potency [3] | Potency [5] | Potency [6] | Potency [7] | Potency [8] | Potency [15] | Potency [9] | Potency [10] | outcome [11] | Potency [16] | outcome [17] | Potency [12] | Potency [13] | Potency [18] | outcome [14]

C=CCOC(=O)c1ccccc1C(=O)OCC=C
inactive: Potency [1] | Potency [2] | Potency [3] | Potency [5] | Potency [6] | Potency [7] | Potency [8] | Potency [15] | Potency [9] | Potency [10] | outcome [11] | Potency [16] | outcome [17] | Potency [12] | Potency [13] | outcome [14]

CC(=O)c1ccccc1
inactive: Potency [1] | Potency [2] | Potency [3] | Potency [5] | Potency [6] | Potency [7] | Potency [8] | Potency [15] | Potency [9] | Potency [10] | outcome [11] | Potency [16] | outcome [17] | Potency [12] | Potency [13] | Potency [18] | outcome [14]

CCCCC(CC)COC(=O)CCCCC(=O)OCC(CC)CCCC (stereo not given)
inactive: Potency [1] | Potency [2] | Potency [3] | Potency [19] | Potency [5] | Potency [6] | Potency [7] | Potency [8] | Potency [15] | Potency [9] | Potency [10] | outcome [11] | Potency [16] | outcome [17] | Potency [12] | Potency [13] | outcome [14]

O=C(O)CC(C(=O)O)C(CC(=O)O)C(=O)O (stereo not given)
inactive: Potency [1] | Potency [2] | Potency [3] | outcome [4] | Potency [5] | Potency [6] | Potency [7] | Potency [8] | Potency [15] | Potency [9] | Potency [10] | outcome [11] | Potency [12] | Potency [13] | Potency [18] | outcome [14]

CC[C@H](C)C(=O)O[C@H]1C[C@@H](C)C=C2C=C[C@H](C)[C@H](CC[C@@H]3C[C@@H](O)CC(=O)O3)[C@H]21
active: Potency [1] 34.9 µM and 30.5 µM and 15 µM | Potency [2] 39.1 µM and 26.6 µM | Potency [8] 62 µM | Potency [15] 7.66 µM | Potency [18] 69.6 µM
inactive: Potency [3] | Potency [5] | Potency [6] | Potency [7] | Potency [9] | Potency [10] | outcome [11] | outcome [17] | Potency [12] | outcome [14]
38.5 µM (active) and inactive: Potency [16]
55.2 µM (active) and inactive: Potency [13]

CCN(CC)CCCC(C)Nc1ccnc2cc(Cl)ccc12 (stereo not given)
active: Potency [6] 0.119 µM | Potency [12] 13 µM
inactive: activity change, negative = cytotoxicity [1] -12.8% [at 8.39 µM] and -6.59% [at 19 µM] | activity change, negative = cytotoxicity [2] -20.4% [at 8.39 µM] and -8.86% [at 19 µM] | activation [3] -0.124% [at 8.39 µM] and -1.51% [at 19 µM] | activation [6] -0.551% [at 19 µM] | activity change, negative = inhibition [7] 0.105% [at 8.39 µM] and 2.39% [at 18.9 µM] | activity change, negative = cytotoxicity [8] 3.8% [at 8.39 µM] | activity change, negative = cytotoxicity [10] -0.0742% [at 6.97 µM] and -3.92% [at 15.8 µM] | activation [11] 1.95% [at 6.97 µM] and -1.03% [at 15.8 µM] | activity, negative = inhibition [16] 0.384% [at 4.65 µM] and -4.99% [at 10.5 µM] | activation [17] 0.225% [at 5.23 µM] and -0.0196% [at 11.8 µM] | activity change, negative = cytotoxicity [12] -20.8% [at 8.39 µM] | caspase activation [13] 1.19% [at 8.39 µM] and -0.361% [at 19 µM] | activity change, negative = cytotoxicity [18] -0.939% [at 8.39 µM] and -3.64% [at 19 µM] | caspase-3/7 activation [14] 0.759% [at 8.39 µM] and -0.715% [at 19 µM]

O=C(O)c1cc(=O)c2c(OCC(O)COc3cccc4oc(C(=O)O)cc(=O)c34)cccc2o1
inactive: Potency [1] | Potency [2] | Potency [3] | Potency [5] | Potency [6] | Potency [7] | Potency [8] | Potency [15] | Potency [9] | Potency [10] | outcome [11] | Potency [12] | Potency [13] | Potency [18] | outcome [14]

Cc1occc(=O)c1O
inactive: Potency [1] | Potency [2] | outcome [4] | Potency [19] | Potency [5] | Potency [6] | Potency [7] | Potency [8] | Potency [15] | Potency [9] | Potency [10] | outcome [11] | Potency [16] | outcome [17] | Potency [12] | Potency [13] | outcome [14]
